Screening data from PubChem.
Sampled rows, rich in hits. Any-hit rate of the full collection: about 5.2%.
APOBEC3G inh = blocks human APOBEC3G single-stranded DNA deamination; Q9HC16; recombinant A3G, ssDNA deamination FAM/TAMRA fluorescence; inhibition, % at 20 µM; hit rate 0.28% among 330,000; AID 493012;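 active means inhibition of at least 40% at 20 µM, with no more than 30% in the related APOBEC3A deaminase screen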;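 further: plate controls were DMSO wells with A3G for no effect and wells lacking A3G enzyme for full effect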
PfM18AAP inh = blocks P. falciparum M18 aspartyl aminopeptidase; hit rate 1.2% among 290,000; recombinant PfM18AAP, H-Glu-NHMec fluorogenic cleavage; inhibition, % at 7.35 µM;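 active means inhibition above the campaign mean inhibition over all tested compounds plus 3 SD, cut at about 28% in these data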;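 further: 0% = plate median of test compound wells and 100% = 2 mM ZnCl2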
ALR inh = inhibitors of human sulfhydryl oxidase ALR; P55789; hit rate 3.8% among 290,000; inhibition, % (no concentration beside the values); purified ALR, DTT oxidation, H2O2 HRP-luminol luminescence;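 active means mean replicate inhibition above about 79%, with every replicate also reaching it, limit read from the data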
Target sequence (P55789 whole entry, looked up): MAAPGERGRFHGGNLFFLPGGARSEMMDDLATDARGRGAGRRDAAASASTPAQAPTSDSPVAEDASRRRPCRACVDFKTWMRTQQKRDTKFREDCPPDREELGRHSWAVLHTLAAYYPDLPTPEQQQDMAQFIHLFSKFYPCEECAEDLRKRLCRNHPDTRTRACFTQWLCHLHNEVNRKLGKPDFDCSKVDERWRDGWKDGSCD
NRP1-CendR mod = NRP-1/CendR interaction modulation | FAM-RPARPAR peptide binding to NRP-1, fluorescence polarization | inhibition, % at 25 µM | O14786 | hit rate 0.85% among 360,000 | AID 602438;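 active means inhibition or corrected inhibition above about 18%, plus a signal ratio from 0.5 to 1.5, limit read from the data, passing the limit was not always enough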
CR mimetic SO = caloric restriction mimetics inhibiting age-related superoxide in yeast. S. cerevisiae aged cells, superoxide DHE fluorescence; active compounds read low. superoxide response (% of plate mean), % at 10 µM. hit rate 0.18% among 330,000;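 active means superoxide response under a set limit, about three screen SD below normal, cut at about 65% in these data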;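 further: yeast aged for seven days with compound at 30 °C before DHE staining; 100% = average MFI of all compound-treated wells on the plate with controls excluded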
A3A deaminase = blocks human APOBEC3A ssDNA deamination; recombinant A3A, FAM/TAMRA ssDNA deamination fluorescence; inhibition, % at 20 µM; hit rate 0.41% among 330,000; AID 493011;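 active means at least 40% inhibition at 20 µM here, with at most 30% in a related deaminase screen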;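 further: plate controls were A3A with DMSO for no effect and wells lacking A3A enzyme for full effect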
Target sequence (P31941 whole entry, looked up): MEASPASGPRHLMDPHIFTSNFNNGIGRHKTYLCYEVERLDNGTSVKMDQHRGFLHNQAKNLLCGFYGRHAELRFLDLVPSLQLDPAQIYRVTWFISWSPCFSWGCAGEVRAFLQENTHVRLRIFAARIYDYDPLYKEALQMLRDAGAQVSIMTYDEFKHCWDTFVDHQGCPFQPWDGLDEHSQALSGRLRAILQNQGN
Superoxide pick = confirmation of caloric restriction mimetics inhibiting yeast age-related superoxide; shares compounds with CR mimetic SO; S. cerevisiae aging, superoxide DHE fluorescence; active compounds read low; superoxide response (% of plate), % at 10 µM; hit rate 1% among 850; AID 434994;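 active means superoxide signal below 65% of the plate average of sample wells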;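 further: cells aged with compound for 7 days at 30 degrees C before staining; 100% equals mean DHE fluorescence of all compound wells on the plate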
DHE counter = DHE fluorescence interference, counter-screen artifact | shares compounds with CR mimetic SO | fluorescence response, % at 10 µM | 850 tested, under 10 active | S. cerevisiae BY4741, flow cytometry; active compounds read low;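 active means fluorescence response below 15%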;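 further: percent of the mean fluorescence averaged over all compound wells on the plate; lower means stronger quenching of DHE signal or ROS scavenging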
Active calls of the source: *; ! = a repeat was not active.

Screening Cc1cc(/C=N/NC(=O)C(O)(c2ccccc2)c2ccccc2)c(C)n1-c1ccc(C(=O)O)cc1 returned APOBEC3G inh 2.8, PfM18AAP inh 6.3, ALR inh 5.0, NRP1-CendR mod -26.2, CR mimetic SO 55.5*, A3A deaminase 6.7, Superoxide pick 96.4 and DHE counter 105.2.
`O=C(Nc1ccccc1)c1cccc(=O)o1` gave APOBEC3G inh -9.2, PfM18AAP inh 4.5, NRP1-CendR mod -1.7, CR mimetic SO 106.1 and A3A deaminase -5.6.
`O=C(O)c1cc(S(=O)(=O)N2CCN(S(=O)(=O)c3ccccc3)CC2)ccc1Cl` gave APOBEC3G inh -5.3, PfM18AAP inh -6.5, NRP1-CendR mod -4.3, CR mimetic SO 111.3 and A3A deaminase -3.3.
`CCN(CC)S(=O)(=O)c1ccc(N2CCCC2)c(NC(=O)Cc2ccc(OC)cc2)c1` gave APOBEC3G inh -8.9, PfM18AAP inh 2.0, ALR inh -1.2, NRP1-CendR mod 3.6, CR mimetic SO 97.6, A3A deaminase 3.9, Superoxide pick 105.0 and DHE counter 93.2.
Screening Nc1cccc2c1C(=O)N(C(=O)/C=C/c1cccc(Br)c1)C2=O returned PfM18AAP inh -11.8 and NRP1-CendR mod -6.8.
`CCCCOc1ccc(-c2cc(C(=O)NNC(=S)NCC)c3ccccc3n2)cc1` gave APOBEC3G inh -0.6, PfM18AAP inh 1.9, ALR inh 6.7, NRP1-CendR mod 2.9, CR mimetic SO 61.7*, A3A deaminase 1.0, Superoxide pick 123.3 and DHE counter 106.5.
`c1cnc2c(c1)ccc1cccnc12` gave APOBEC3G inh -7.3, PfM18AAP inh 0.2, NRP1-CendR mod 5.5, CR mimetic SO 63.7*!, A3A deaminase -5.2, Superoxide pick 88.9 and DHE counter 105.1.
`CN(C(=O)COc1cccc(C#N)c1)C1CCS(=O)(=O)C1` (stereo not given) gave APOBEC3G inh 0.4, ALR inh -0.9, NRP1-CendR mod -3.9, CR mimetic SO 86.1 and A3A deaminase -1.5.
Screening Cc1ccc(C(=O)N2CCN(c3ncccn3)CC2)cc1 returned APOBEC3G inh -9.2, PfM18AAP inh 6.7, ALR inh 4.8, NRP1-CendR mod 3.9, CR mimetic SO 64.6*, A3A deaminase -0.3, Superoxide pick 96.9 and DHE counter 93.2.
For C=C(C)CNC(=S)NNC(=O)CCn1c2cc(Cl)ccc2c2ccc(Cl)cc21 the results were APOBEC3G inh -5.3, PfM18AAP inh 3.3, ALR inh 3.3, NRP1-CendR mod -5.9, CR mimetic SO 108.5, A3A deaminase -0.9, Superoxide pick 93.9 and DHE counter 90.1.
`CC(C)NC(=O)c1ccc(C(C)C)cc1` gave PfM18AAP inh 0.6, ALR inh -7.4, NRP1-CendR mod 13.3, CR mimetic SO 52.0*, Superoxide pick 108.0 and DHE counter 105.6.
For COC1=CC(=O)c2c(ccc3ncnc(N)c23)C1=O the results were NRP1-CendR mod 22.4.
For COc1ccc(/C=C(/NC(=O)c2ccc(C)cc2)C(=O)NCC2CCCO2)cc1 (stereo not given) the results were APOBEC3G inh -1.2, PfM18AAP inh -4.8, ALR inh -0.2, NRP1-CendR mod 9.0, CR mimetic SO 92.6 and A3A deaminase 6.6.
CC1C(=O)N(Cc2ccccc2F)c2ccccc2N1C(=O)c1c(F)cccc1F (stereo not given) was read as APOBEC3G inh -6.6, PfM18AAP inh -6.4, ALR inh -6.4, NRP1-CendR mod 0.9, CR mimetic SO 65.3*, A3A deaminase -3.8, Superoxide pick 92.2 and DHE counter 98.5.
Screening COc1cc(/C=N/NS(=O)(=O)c2ccc(C(C)(C)C)cc2)cc([N+](=O)[O-])c1O returned APOBEC3G inh -4.6, PfM18AAP inh 8.4, ALR inh 64.6, NRP1-CendR mod 5.3, CR mimetic SO 116.8 and A3A deaminase -1.5.
Cc1cccc(N2CCN(C(=O)c3ccc4c(c3)OCCO4)CC2C)c1 (stereo not given) was read as APOBEC3G inh -12.6, PfM18AAP inh -8.5, ALR inh 24.1, NRP1-CendR mod -13.6, CR mimetic SO 100.1 and A3A deaminase 2.1.
